Test results from PubChem BioAssay (Tox21).
Records with an inconclusive call do not appear. Calls of active or inactive are those of the source. The call rests on the fitted dose curve.

Experiment: qHTS assay to identify small molecule antagonists of the estrogen receptor alpha (ER-alpha) signaling pathway - cell viability counter screen (AID 743074);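 further: HEK293 cells carrying ER-alpha-UAS-bla reporter stimulated with 17beta-estradiol; nearly all actives have a fitted effect of over 45% in size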
Conditions: ERalpha-bla HEK293 viability, CellTiter-Glo luminescence, 18 h; series mostly up to 69.4 µM; activity, negative = cytotoxicity: at the top concentration
On the % scale 0 is the no-effect control and ±100 the full control effect.

Row | Structure (SMILES) | activity, negative = cytotoxicity | outcome
1 | CCCCCCCCCCCCCCC1CO1 (configuration not stated) | -13.3% (inactive) | –
2 | O=C(C(=O)c1ccc(Br)cc1)c1ccc(Br)cc1 | -11.8% [at 32.6 µM] (inactive) | –
3 | C=C(C)C(=O)OCCN(C)C | 7.89% [at 79.1 µM] (inactive) | –
4 | CC(=O)N(O)CCCCCNC(=O)CCC(=O)N(O)CCCCCNC(=O)CCC(=O)N(O)CCCCCN | 6.72% [at 32.6 µM] (inactive) | –
5 | Nc1nc(N)c2nc(CNc3ccc(C(=O)N[C@@H](CCC(=O)O)C(=O)O)cc3)cnc2n1 | 4.04% (inactive) | –
6 | O=C(NN1CCCC1)NS(=O)(=O)c1ccc(Cl)cc1 | 29% (inactive) | –
7 | N[C@H]1C(O)O[C@H](CO)[C@H](O)[C@@H]1O (some centres not stated) | 6.01% (inactive) | –
8 | C=CC[N+]1([C@H]2C[C@H]3[C@@H]4CC[C@H]5C[C@H](OC(C)=O)[C@@H](N6CCCCC6)C[C@]5(C)[C@H]4CC[C@]3(C)[C@H]2OC(=O)CC)CCCCC1 | -6.88% (inactive) | –
9 | OCC1CC2CC1C1CCC(CO)C21 (configuration not stated) | -17.3% (inactive) | –
10 | Cn1c(=O)c2c(ncn2CC(O)CO)n(C)c1=O (configuration not stated) | -5.59% [at 32.6 µM] (inactive) | –
11 | CCOC(=O)CC(=O)c1cc(F)c(Cl)nc1Cl | 13.5% [at 79.1 µM] (inactive) | –
12 | O=C(O)COC(=O)Cc1ccccc1Nc1c(Cl)cccc1Cl | -12% [at 32.6 µM] (inactive) | –
13 | CCCCCCCCCCCCCCCBr | -11.1% (inactive) | –
14 | N#CCc1cccc(C(F)(F)F)c1 | -24% (inactive) | –
15 | CCCCOC(O)CC (configuration not stated) | 23.4% (inactive) | –
16 | C[C@H](CCC(=O)O)[C@H]1CC[C@H]2[C@@H]3[C@H](O)C[C@@H]4C[C@H](O)CC[C@]4(C)[C@H]3CC[C@]12C | – | inactive
17 | CC[C@H](C)[C@H](N)C(=O)O | -9.4% (inactive) | –
18 | CCCCCCc1ccc(N)cc1 | 18.2% (inactive) | –
19 | CC(C)NCC(O)COc1ccc(CC(N)=O)cc1 (configuration not stated) | -6.41% (inactive) | –

Row | Structure (SMILES) | activity, negative = cytotoxicity | outcome
20 | COCCOCCOCCOCCOC | -19.3% (inactive) | –
21 | C=C(C)C(=O)OC(C)C | 21.1% (inactive) | –
22 | N#CCCNCCC#N | 9.8% [at 79.1 µM] (inactive) | –
23 | NCCCOCCOCCOCCCN | -13.6% (inactive) | –
24 | CC(=O)NCCCS(=O)(=O)O | – | inactive
25 | Cc1ccc(C(N)=O)cc1N | 16.8% (inactive) | –
26 | O=C(O)C1CCC(C(=O)O)CC1 (configuration not stated) | -5.68% (inactive) | –
27 | Cc1ccccc1N=Nc1ccc(N=Nc2c(O)ccc3ccccc23)c(C)c1 | -4.53% (inactive) | –
28 | CCOC(=S)SSC(=S)OCC | – | inactive
29 | ClC(Cl)(Cl)c1ccc(C(Cl)(Cl)Cl)cc1 | 11.5% (inactive) | –
30 | CCCCCCCCCO | 0.877% (inactive) | –
31 | CN(C)CCCOc1nn(Cc2ccccc2)c2ccccc12 | -16.7% [at 32.6 µM] (inactive) | –
32 | CCOC(=O)CC(C)C | 16.3% (inactive) | –
33 | FC(F)(F)C(F)(F)C(F)(F)C(F)(F)C(F)(F)C(F)(F)CCI | 10.2% (inactive) | –
34 | CC(C(=O)O)c1ccc(-c2ccccc2)c(F)c1 (configuration not stated) | – | inactive
35 | CCCc1ccccc1 | 5.17% (inactive) | –
36 | Cc1ncsc1CCO | -11% (inactive) | –
37 | N=C(N=C(N)N)N1CCOCC1 | 24.4% [at 32.6 µM] (inactive) | –
